Out of some 370,000 compounds screened, about 4,800 (1.3%) were called active.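 Rule for the calls: active = inhibition above about 21% made by adding two undisclosed values (limit read from the data); inactive = the rest.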 What follows is part of a selection rich in actives, with near analogues and random picks from the rest.
target: Protein arginine N-methyltransferase 1 (Homo sapiens) (UniProt Q99873); assay: PRMT1 methyltransferase inhibitors, primary screen, biochemical, fluorescence polarization (AID 652257); settings: recombinant PRMT1, activity-based probe fluorescence polarization; at 2.79 µM; hits give high values
Sequence (Q99873 whole entry, looked up): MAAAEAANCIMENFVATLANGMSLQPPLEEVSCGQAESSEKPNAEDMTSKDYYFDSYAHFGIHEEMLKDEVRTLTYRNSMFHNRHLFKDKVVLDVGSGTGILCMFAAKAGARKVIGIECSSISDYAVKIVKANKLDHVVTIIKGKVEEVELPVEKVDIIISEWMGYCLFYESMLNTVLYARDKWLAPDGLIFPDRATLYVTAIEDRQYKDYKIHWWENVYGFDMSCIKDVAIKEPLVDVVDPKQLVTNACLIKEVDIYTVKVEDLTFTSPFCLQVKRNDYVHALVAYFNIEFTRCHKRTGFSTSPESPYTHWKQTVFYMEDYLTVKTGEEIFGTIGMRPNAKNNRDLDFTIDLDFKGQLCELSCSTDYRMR

SMILES	inhibition
COc1ccc2c(c1)CN1CN(CCc3ccccc3)S(=O)(=O)CC21 (centres undefined)	-7.45% (inactive)
COC(=O)C1CN(Cc2cn(Cc3ccc(F)cc3)nn2)CCS(=O)(=O)N1Cc1ccc(Cl)cc1 (centres undefined)	-0.68% (inactive)
O=S1(=O)c2c(cccc2N2CC[C@H](O)C2)O[C@@H]2CCN1C2	-1.77% (inactive)
Cc1nnc(SCc2cc(=O)[nH]c(N3CCN(Cc4ccccc4)CC3)n2)s1	-2.63% (inactive)
CCN(CC)C(=O)CSc1nnc(CNc2ccc(F)cc2)n1Cc1ccco1	10.1% (inactive)
CSc1sc(C(=O)NC(=O)NCc2cccnc2)c(C)c1-c1ccon1	1.09% (inactive)
CCOC(=O)N1C(=O)C[C@](Sc2ccc(C)cc2)(C(=O)OC)[C@H]1c1ccccc1	53.6% (active)
COc1ccc(C2CC(=O)n3c(nc4ccccc43)S2)cc1OC (centres undefined)	0.28% (inactive)
Clc1ccc(C(Cn2ccnc2)OCc2ccsc2Cl)c(Cl)c1 (centres undefined)	1.55% (inactive)
O=C(CCS(=O)(=O)c1ccccc1)Nc1ccc(Cl)c(Cl)c1	1.21% (inactive)
Cc1ccc(SC(CC(=O)c2ccc(C(C)(C)C)cc2)C(=O)O)cc1 (centres undefined)	75.6% (active)
COCCN1C(=O)C(=O)/C(=C(/O)c2ccc(S(=O)(=O)N3CCOCC3)cc2)C1c1ccc(OC)c(OC)c1 (centres undefined)	4.25% (inactive)
CCOC(=O)N1CCN(C(=O)CSc2nnc(-c3c[nH]c4ccccc34)n2CCOC)CC1	-1.98% (inactive)
CN(CCO)c1ccc(/C=N/Nc2nncc3ccccc23)cc1	-2.83% (inactive)
O=C(CCCCCN1C(=O)C2C3C=CC(C3)C2C1=O)Nc1ccccc1 (centres undefined)	-2.78% (inactive)
COc1ccc([C@H]2OC(=O)C[C@H]2C(=O)N2CCN(c3ccccc3F)CC2)cc1OC	-4.27% (inactive)
COC(=O)Nc1nc2ccc(C(=O)C3CC3)cc2[nH]1	-5.37% (inactive)
O=C(COc1ccc([N+](=O)[O-])cc1Cl)Nc1ccc2[nH]c(=O)[nH]c2c1	1.93% (inactive)
CCC(c1nnnn1Cc1ccco1)N(Cc1cc2cc(OC)ccc2[nH]c1=O)C1CCCCC1 (centres undefined)	35.9% (active)
CSc1ccc(C=Nn2c(-c3ccc(F)cc3)n[nH]c2=S)cc1	21.3% (active)
CCC(C(=O)NCc1cccnc1)n1nc(C)c2sc3ccccc3c2c1=O (centres undefined)	3.72% (inactive)
Cc1ccc(-c2nn(-c3cccc(F)c3)cc2CNCCc2ccncc2)o1	-2.78% (inactive)

SMILES	inhibition
Cc1cccc(N2CCN(C(=O)/C=C/c3ccco3)CC2)c1C	29.9% (active)
O=C(NN1C(=O)C2C3C=CC(O3)C2C1=O)c1ccncc1 (centres undefined)	3.88% (inactive)
Cn1c(=O)[nH]c(=O)c2c1[nH]c(=S)n2Cc1ccccc1	4.37% (inactive)
Cc1ccc(S(=O)(=O)CCC(=O)OCC(=O)N(C)C2CCS(=O)(=O)C2)cc1 (centres undefined)	1.31% (inactive)
COc1ccc(/C=C2/S/C(=N/N=C3\CC4CCC3(C)C4(C)C)NC2=O)cc1 (centres undefined)	-3.61% (inactive)
O=C(Cn1cnc2ccccc21)N/N=C/c1ccco1	-1.39% (inactive)
O=C(CSc1ccc(/C=N/NC(=O)c2cccc(F)c2)o1)Nc1ccccc1	2.86% (inactive)
COCC(=O)N[C@@H]1C[C@@H]2O[C@@H](CO)CC[C@@H]2O[C@@H]1CCc1ccc(-c2ccccc2)cc1	0.28% (inactive)
CN(CCOc1ccccc1)Cc1nc2cc(Cl)ccc2c(=O)[nH]1	2.3% (inactive)
CN(C)c1ccc(NC(=O)NC2CCCCN(Cc3ccc(Cl)cc3)C2=O)cc1 (centres undefined)	4.83% (inactive)
O=C(CSc1ccccc1)Nc1cccc(S(=O)(=O)N2CCCCC2)c1	-5.2% (inactive)
COc1ccc(C(=O)Nc2ccc(-n3nncc3C(C)(C)C)cc2)cc1	1.48% (inactive)
Cc1c(NC(=S)NCc2ccc(F)cc2)cccc1[N+](=O)[O-]	4.29% (inactive)
COc1ccc(N2C(=O)C(O)C2c2ccc(C)cc2)cc1 (centres undefined)	3.23% (inactive)
Cc1ccccc1-n1c(SCC(=O)Nc2cccc3ccccc23)nc(O)cc1=O	27.6% (active)
Clc1ccc(-n2c(COc3ccccc3)nnc2SCc2nc3ccccc3[nH]2)cc1	4.16% (inactive)
CCOC(=O)c1ccn(S(=O)(=O)c2ccc(C)cc2)c1-c1ccccc1	-3.46% (inactive)
CC(C)CNc1cccc2c1S(=O)(=O)N(Cc1cn(Cc3ccc(Cl)cc3)nn1)Cc1ccccc1O2	-5.99% (inactive)
CC1Sc2ccc(C(=O)NCc3ccccc3Cl)cc2NC1=O (centres undefined)	1.76% (inactive)
CSCCNC(=O)c1ccc2nc(Cc3ccccc3F)oc2c1	3.93% (inactive)
O=c1[nH]c2ccccc2n2c(-c3ccccc3)nnc12	85.2% (active)
O=C(CCNC(=O)c1ccccc1)NN=Cc1ccc(Br)o1	24.6% (active)

Source: PubChem BioAssay AID652257 (The Scripps Research Institute Molecular Screening Center, 2013)
